Shown are actives, neighbours in structure and some others; about 0.43% of the full set was active somewhere.
GAA inh: inhibitors of human lysosomal alpha-glucosidase; P10253; purified human GAA, 4-MU-alpha-glucoside fluorescence; Potency, µM (titrated, usually from 76.9 µM), inactives show top-dose activity change, negative = inhibition, hits mostly inhibitors; 200,000 tested, 0.005% active; AID 1466;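 further: potency means the concentration at half of the fitted maximal effect; plate controls were uninhibited enzyme wells for no effect and no-enzyme background for full effect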
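Fluorescence at Ex 365/Em 440 nm from 4-methylumbelliferone reported enzyme activity after 20 min at room temperature. Reactions used 4 nM enzyme and 400 uM substrate at pH 5.0; curves fitted with the Hill equation.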
aGal spleen mod: inhibits or activates alpha-galactosidase in human spleen homogenate. 240,000 tested, 0.008% active. Potency, µM (highest dose often 80 µM), for inactives: top-dose activity change, negative = inhibition, actives largely listed as inhibitors. P06280. human spleen homogenate, 4MU-alpha-Gal fluorescence, 40 min;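 further: potency means the concentration at half of the fitted maximal effect; 0% = enzyme with vehicle and -100% = no enzyme basal signal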
Target sequence (P06280 32-429 limits assumed): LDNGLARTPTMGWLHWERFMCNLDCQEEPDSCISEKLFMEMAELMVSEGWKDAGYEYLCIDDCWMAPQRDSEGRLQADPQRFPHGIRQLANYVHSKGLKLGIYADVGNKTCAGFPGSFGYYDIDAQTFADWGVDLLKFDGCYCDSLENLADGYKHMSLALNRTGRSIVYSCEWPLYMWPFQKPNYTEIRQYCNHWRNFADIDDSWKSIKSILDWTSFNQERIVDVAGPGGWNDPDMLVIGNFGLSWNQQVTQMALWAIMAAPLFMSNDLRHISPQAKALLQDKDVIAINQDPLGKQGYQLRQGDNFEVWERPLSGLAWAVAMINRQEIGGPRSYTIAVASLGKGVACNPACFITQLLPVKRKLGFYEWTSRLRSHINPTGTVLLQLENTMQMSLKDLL
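Human spleen homogenate (1 ug) was the enzyme source, with 4-methylumbelliferyl-alpha-D-galactopyranoside (1 mM final) in pH 5.0 citrate buffer with 0.01% Tween-20. Compounds were titrated; after 40 min at 37C, NaOH/glycine stop, 4-MU fluorescence read; AC50 from Hill fits.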
GLA inh pH 4.5: blocks human alpha-galactosidase A at pH 4.5. purified enzyme, 4-MU-alpha-Gal fluorescence, pH 4.5. activity change, negative = inhibition, % at 105 µM. 230,000 tested, under 10 active. AID 1467;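 further: 0% = full activity with enzyme and -100% = basal without enzyme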
aGlu spleen mod: inhibits or activates alpha-glucosidase in human spleen homogenate. P10253. human spleen homogenate, 4-MU-alpha-glucoside fluorescence. Potency, µM (titrated, usually from 79.9 µM), without a hit: at the highest dose activity change, negative = inhibition, hits mostly inhibitors. 240,000 tested, 0.006% active;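 further: potency means the concentration at half of the fitted maximal effect; 0% = enzyme with vehicle and -100% = no enzyme basal signal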
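Human spleen homogenate (1 ug) incubated with compounds and 1 mM 4-methylumbelliferyl-alpha-D-glucopyranoside in pH 5.0 citrate/phosphate buffer, 37 C, 40 min. Stopped at pH 10; 4-MU fluorescence (Ex 365/Em 440 nm); AC50 by Hill fit.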
N370S GC: inhibitors or activators of N370S glucocerebrosidase for Gaucher disease. P04062. N370S GC spleen homogenate, 4MU-glucoside fluorescence. Potency, µM (series often up to 59.4 µM), for inactives: at the highest dose activity change, negative = inhibition, hits mostly inhibitors. 330,000 tested, 0.092% active;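 further: potency means the concentration at half of the fitted maximal effect; 0% = full enzyme activity and -100% = no enzyme basal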
GAA glycogen: alters human alpha-glucosidase cleavage of glycogen; P10253; recombinant GAA, glycogen substrate, Amplex Red glucose oxidase fluorescence; Potency, µM (highest dose often 76.4 µM), for the others: at the highest dose activity change, negative = inhibition, usual class: inhibitors; 300,000 tested, 0.38% active; AID 2100;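 further: potency means the concentration at half of the fitted maximal effect; 0% = full enzyme reaction and -100% = no-enzyme basal signal; the screen sought inhibitors and activators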
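Recombinant human alpha-glucosidase (4 nM final) hydrolysed bovine liver glycogen (30 ug) for 40 min at 37 C in pH 5.0 citrate/phosphate with 0.01% Tween-20. Released glucose detected by glucose oxidase/Amplex Red, Ex 573/Em 610 nm. Compounds up to 77 uM; AC50 from Hill fits.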
* marks the source's active call; other numbers are inactive results; ? = inconclusive; . = not tested or not shown; [ ] = another dose, or the depositor's remark. The call rests on the fitted dose curve; in most records, active means well fitted curve in the direction sought with a large enough effect; inconclusive means small, poorly fitted or top-dose-only effect, or another doubt; inactive means no such curve, though single readings can be large; an effect the other way counts as inactive or inconclusive.

SMILES	GAA inh	aGal spleen mod	GLA inh pH 4.5	aGlu spleen mod	N370S GC	GAA glycogen
O=C(O)c1ccccc1C(=O)NNc1ccc(Cl)cc1	3.2%	-6.3%	9.6	-8.4%	-7.7%	11.2µM*
CCOC(=O)Cc1csc(NC(=O)Nc2ccc(OC(F)(F)F)cc2)n1	0.5%[15.4 µM]	4.4%	5.2	-8.7%	7.9%	-0.5%
NNC(=O)c1cc(-c2ccccc2)sc1N	.	7.0%	2.6	0.6%	-6.8%	5.01µM*
CCCC(=O)NC(=S)Nc1ccccc1C(=O)OC	0.5%	-6.5%	3.9	-8.9%	6.5%[12.8 µM]	-4.2%
N#CC1=C(SCC(=O)NC2CC2)NC(=O)C(C#N)C12CCCCC2 (centres undefined)	-0.4%	-13.4%	11.0	-5.9%	-1.7%	25.1µM*
COc1cc(C(=O)CC2(O)C(=O)N(Cc3ccccc3Cl)c3ccccc32)cc(OC)c1OC (centres undefined)	.	.	.	.	.	-11.2%[76.3 µM]
NC(N)=NCCC[C@H](NC(=O)CC1(CC(=O)N2CCN(C3c4ccccc4NC(=O)c4ccccc43)CC2)CCCC1)C(=O)NCCn1c(=O)n(-c2ccccc2)n(-c2ccccc2)c1=O (some centres undefined)	.	-2.9%	-12.7	-2.6%	17.8µM*	.
CC(C)NC(=O)C1=NN(c2ccccc2)C(=O)CC1	.	.	.	.	-3.7%	5.0%
c1ccc(-c2nc3ccccn3c2NC2CCCC2)nc1	-0.9%	9.3%	-0.7	-0.3%	-18.0%	11.1µM*
COc1ccc(C(=O)CCNc2ccc(F)cc2)cc1	.	-6.7%	5.6	-4.1%	-3.5%	-5.4%
Cc1ccc(N=Nc2c(N)n[nH]c2N)cc1	.	.	.	.	0.6%	?
CO[C@H]1COC(=O)[C@@H](C)COC(=O)[C@H](C)NC(=O)C/C=C\[C@H]1C	.	7.5%[17.5 µM]	.	2.1%[17.4 µM]	-11.5%[12.8 µM]	.
COCCCNC(=S)NCCc1ccc(F)cc1	0.8%	4.8%	-8.9	6.0%	1.2%	2.5%
NC(=O)C(=CNc1nc(-c2ccc(Cl)c(Cl)c2)cs1)C(N)=O	.	6.5%	-0.4	-2.5%	-18.7%	7.08µM*
CSc1cccc(NC(=O)CNC(=O)c2ccc3c(c2)OCO3)c1	.	.	.	.	5.2%	.
Cc1cc(C)c2nc(N3CCCC(C(=O)NCc4cccc(Cl)c4)C3)sc2c1 (centres undefined)	.	.	.	.	.	13.5%[76.3 µM]
O=C(c1ccccc1)c1ccc(OCCOCCN2CCN(Cc3ccccc3)CC2)cc1	3.8%	-11.3%	4.8	-6.9%	14.1µM*	22.0%
N/N=c1\sc2ccccc2n1-c1ccccc1	-2.7%	-11.2%	-19.2	-7.1%	4.7%	20µM*
O=C(O)COCC(=O)N1CCN(C2c3ccccc3-c3ccccc32)CC1	.	5.2%	-2.8	-2.8%	-14.5%	-9.0%
Cc1ccc(C2C3=C(CC(C)(C)CC3=O)N=C3c4ccccc4C(=O)C32)cc1 (centres undefined)	-2.5%	0.8%	-14.5	-16.5%	15.8µM*	-21.5%
N#Cc1cc2nc(O)c(O)nc2cc1[N+](=O)[O-]	.	6.7%	-1.5	-5.5%	.	.
C/C=C1\COC(C(=O)NCCN2CCOCC2)(C(F)(F)F)C=C1C=C(C)C (centres undefined)	.	1.7%	.	-2.9%	14.1µM*	.
CCN1C(C)=C(C(=O)OC)C(c2ccccc2)N2C(=O)[C@@]3(C(=O)OC)O[C@@]12C1C(=O)N(C)C(=O)C13 (some centres undefined)	.	-1.8%[17.5 µM]	.	6.7%[17.4 µM]	-2.5%[12.8 µM]	.
COc1ccc(-c2nc(-c3ccccc3)c(-c3cc([N+](=O)[O-])ccc3C)[nH]2)cc1O	1.4%	3.9%	?	-4.3%	-22.7%	-24.7%
Nc1nc(-c2ccccc2)c(N=Nc2ccccc2Cl)s1	-7.6%	-4.2%	-6.5	-7.4%	10µM*	2.7%
CCOC(=O)Cc1csc(NC(=O)NC2(C(F)(F)F)Oc3ccc(Cl)cc3O2)n1 (centres undefined)	-0.8%	-5.4%	-2.5	-1.2%	-9.5%	11.1µM*
FC(F)(F)c1ccc2c(c1)NCC1CCCN21 (centres undefined)	2.9%	8.2%	4.7	5.0%	2.6%	6.31µM*
COc1ccc(-c2cc(=O)c3c(O)c(OC)c(OC)c(OC)c3o2)cc1OC	.	2.0%	3.0	0.7%	0.4%	.

High-throughput results deposited in PubChem by National Center for Advancing Translational Sciences (NCATS).
